Test results taken from the supplement of paper PMC10849652.
The full data set covers some 8,800 targets. This sample favours those with a hit. About 0.5% of all pairs of compound and target were hits.

compound: CC[C@@H]1C(=O)N(C)c2cnc(Nc3ccc(C(=O)N[C@H]4CC[C@H](N5CCN(CC6CC6)CC5)CC4)cc3OC)nc2N1C(C)C [volasertib]; assay: log2 fold change, soluble protein after heating vs DMSO (PISA); higher = thermal stabilisation; K562 lysate, 10 uM; active = over 0.2 and 3.5 SD of the protein, either way, in both replicates (recomputed)
Procedure, shortened: (§1)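 Log-two fold change in thermal stability relative to solvent controls is reported from duplicates. For each sample, crude K562 extract from dounce-homogenised pellets in PBS pH 7.4 with 1 mM MgCl2, at 1 mg/mL protein, was treated with 10 μM compound for 30 min. Aliquots heated for 3 min across 48°C-58°C were pooled, brought to 0.5% NP-40 at 4°C and cleared at 21,000xg for 90 min. The supernatant was quantified by TMTpro 16plex LC-MS/MS with channel sums equalised.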

UniProt O75208, sequence (O75208 whole entry, looked up): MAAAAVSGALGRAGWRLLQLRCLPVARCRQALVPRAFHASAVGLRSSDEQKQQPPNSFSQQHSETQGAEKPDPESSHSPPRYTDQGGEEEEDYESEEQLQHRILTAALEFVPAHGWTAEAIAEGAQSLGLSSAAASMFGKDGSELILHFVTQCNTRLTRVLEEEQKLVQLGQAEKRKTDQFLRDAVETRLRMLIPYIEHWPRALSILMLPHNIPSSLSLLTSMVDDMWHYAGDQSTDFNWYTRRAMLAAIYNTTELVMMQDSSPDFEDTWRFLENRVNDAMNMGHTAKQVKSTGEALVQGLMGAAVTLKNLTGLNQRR
UniProt O75122, sequence (O75122 whole entry, looked up): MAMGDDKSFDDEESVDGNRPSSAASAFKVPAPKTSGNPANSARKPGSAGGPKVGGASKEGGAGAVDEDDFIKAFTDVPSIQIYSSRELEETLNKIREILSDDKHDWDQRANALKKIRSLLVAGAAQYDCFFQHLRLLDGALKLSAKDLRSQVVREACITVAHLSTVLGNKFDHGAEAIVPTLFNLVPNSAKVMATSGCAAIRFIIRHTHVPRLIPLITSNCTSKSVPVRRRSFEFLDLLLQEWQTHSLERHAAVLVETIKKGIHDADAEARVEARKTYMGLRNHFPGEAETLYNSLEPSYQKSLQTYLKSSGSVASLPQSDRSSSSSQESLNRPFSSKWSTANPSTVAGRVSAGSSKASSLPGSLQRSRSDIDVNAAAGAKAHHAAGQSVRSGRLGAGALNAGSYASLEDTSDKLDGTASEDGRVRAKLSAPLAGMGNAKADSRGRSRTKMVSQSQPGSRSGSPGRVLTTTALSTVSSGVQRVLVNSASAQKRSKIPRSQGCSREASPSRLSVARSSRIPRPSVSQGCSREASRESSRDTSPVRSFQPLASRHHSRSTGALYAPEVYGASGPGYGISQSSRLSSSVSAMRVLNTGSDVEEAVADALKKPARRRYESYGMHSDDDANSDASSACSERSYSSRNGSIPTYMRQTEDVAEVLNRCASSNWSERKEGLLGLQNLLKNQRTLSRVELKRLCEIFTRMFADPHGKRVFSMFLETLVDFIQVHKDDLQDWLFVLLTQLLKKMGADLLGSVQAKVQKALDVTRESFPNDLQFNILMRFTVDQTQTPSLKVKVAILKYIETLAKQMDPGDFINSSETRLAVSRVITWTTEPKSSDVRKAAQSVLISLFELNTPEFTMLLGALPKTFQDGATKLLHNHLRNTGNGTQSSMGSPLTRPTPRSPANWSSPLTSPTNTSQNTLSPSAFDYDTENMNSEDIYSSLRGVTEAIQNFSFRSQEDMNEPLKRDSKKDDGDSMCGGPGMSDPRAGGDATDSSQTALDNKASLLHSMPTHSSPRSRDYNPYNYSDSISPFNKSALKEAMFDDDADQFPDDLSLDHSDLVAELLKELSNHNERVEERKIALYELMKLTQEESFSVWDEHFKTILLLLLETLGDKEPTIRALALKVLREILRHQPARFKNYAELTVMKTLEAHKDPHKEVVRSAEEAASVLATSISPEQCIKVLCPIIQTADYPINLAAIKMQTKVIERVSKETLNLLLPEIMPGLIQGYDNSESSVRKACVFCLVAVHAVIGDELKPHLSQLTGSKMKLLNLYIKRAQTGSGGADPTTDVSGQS
UniProt O60610, sequence (O60610 whole entry, looked up): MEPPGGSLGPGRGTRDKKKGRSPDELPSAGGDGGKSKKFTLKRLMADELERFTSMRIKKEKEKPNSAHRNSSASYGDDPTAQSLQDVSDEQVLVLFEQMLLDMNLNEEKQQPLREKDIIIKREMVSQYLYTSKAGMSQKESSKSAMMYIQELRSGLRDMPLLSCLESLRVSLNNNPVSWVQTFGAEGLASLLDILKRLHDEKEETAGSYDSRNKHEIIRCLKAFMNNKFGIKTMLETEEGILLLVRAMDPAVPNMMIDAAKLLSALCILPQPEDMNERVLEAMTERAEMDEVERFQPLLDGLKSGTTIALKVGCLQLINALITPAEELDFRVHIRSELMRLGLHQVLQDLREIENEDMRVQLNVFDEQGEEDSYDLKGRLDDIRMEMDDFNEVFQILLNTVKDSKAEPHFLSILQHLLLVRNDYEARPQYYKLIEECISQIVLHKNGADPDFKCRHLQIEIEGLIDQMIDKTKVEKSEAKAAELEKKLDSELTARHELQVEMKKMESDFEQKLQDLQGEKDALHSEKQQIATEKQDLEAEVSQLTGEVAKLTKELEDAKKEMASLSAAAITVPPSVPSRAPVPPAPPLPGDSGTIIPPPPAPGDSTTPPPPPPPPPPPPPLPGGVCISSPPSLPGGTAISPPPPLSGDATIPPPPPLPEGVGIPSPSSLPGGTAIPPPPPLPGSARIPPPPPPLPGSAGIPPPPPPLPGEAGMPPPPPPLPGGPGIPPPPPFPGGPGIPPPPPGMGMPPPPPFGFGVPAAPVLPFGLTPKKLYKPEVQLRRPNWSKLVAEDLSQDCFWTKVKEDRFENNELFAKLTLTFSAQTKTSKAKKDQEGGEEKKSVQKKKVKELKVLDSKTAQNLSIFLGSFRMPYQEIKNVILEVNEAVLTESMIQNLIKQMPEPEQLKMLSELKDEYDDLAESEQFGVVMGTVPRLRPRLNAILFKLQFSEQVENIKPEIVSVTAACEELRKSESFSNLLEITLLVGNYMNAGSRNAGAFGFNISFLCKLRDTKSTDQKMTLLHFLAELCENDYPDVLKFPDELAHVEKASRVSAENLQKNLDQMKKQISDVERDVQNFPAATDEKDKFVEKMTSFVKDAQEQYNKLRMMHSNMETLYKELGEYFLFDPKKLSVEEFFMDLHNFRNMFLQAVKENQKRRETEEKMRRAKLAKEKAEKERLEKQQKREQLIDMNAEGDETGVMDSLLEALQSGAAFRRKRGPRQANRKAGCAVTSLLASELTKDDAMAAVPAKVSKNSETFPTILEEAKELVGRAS
UniProt P48730, sequence (P48730 whole entry, looked up): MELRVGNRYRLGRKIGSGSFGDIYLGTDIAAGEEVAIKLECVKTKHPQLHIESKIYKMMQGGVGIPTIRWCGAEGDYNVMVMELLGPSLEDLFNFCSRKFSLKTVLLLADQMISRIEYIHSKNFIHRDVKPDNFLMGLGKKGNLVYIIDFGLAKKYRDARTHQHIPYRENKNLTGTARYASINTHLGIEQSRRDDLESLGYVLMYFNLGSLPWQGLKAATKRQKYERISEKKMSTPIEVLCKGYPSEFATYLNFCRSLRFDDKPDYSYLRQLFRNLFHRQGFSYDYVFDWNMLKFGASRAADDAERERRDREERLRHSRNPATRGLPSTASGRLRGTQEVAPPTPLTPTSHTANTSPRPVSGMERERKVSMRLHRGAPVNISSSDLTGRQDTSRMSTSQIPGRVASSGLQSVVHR
UniProt P51790, sequence (P51790 whole entry, looked up): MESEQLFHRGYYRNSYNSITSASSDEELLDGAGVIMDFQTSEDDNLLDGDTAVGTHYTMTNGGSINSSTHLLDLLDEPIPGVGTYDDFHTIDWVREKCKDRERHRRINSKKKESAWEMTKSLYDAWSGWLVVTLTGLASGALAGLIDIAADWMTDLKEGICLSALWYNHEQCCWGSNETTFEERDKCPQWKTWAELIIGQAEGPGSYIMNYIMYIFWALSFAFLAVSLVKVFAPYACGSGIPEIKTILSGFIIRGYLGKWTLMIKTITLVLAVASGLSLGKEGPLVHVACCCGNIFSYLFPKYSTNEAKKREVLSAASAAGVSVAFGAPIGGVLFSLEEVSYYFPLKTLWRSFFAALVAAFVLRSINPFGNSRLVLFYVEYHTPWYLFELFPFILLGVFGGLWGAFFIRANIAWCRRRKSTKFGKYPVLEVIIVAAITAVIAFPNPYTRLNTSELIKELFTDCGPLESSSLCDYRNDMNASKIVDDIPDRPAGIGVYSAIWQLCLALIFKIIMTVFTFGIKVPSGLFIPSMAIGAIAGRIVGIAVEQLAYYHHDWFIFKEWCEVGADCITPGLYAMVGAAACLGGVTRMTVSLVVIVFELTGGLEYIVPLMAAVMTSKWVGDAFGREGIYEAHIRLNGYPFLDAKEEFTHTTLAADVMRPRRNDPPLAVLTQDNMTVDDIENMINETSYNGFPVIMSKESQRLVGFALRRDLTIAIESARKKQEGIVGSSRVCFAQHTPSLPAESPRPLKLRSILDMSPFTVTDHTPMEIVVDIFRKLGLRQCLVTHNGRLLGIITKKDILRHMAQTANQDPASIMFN
UniProt Q6P3S1, sequence (Q6P3S1 whole entry, looked up): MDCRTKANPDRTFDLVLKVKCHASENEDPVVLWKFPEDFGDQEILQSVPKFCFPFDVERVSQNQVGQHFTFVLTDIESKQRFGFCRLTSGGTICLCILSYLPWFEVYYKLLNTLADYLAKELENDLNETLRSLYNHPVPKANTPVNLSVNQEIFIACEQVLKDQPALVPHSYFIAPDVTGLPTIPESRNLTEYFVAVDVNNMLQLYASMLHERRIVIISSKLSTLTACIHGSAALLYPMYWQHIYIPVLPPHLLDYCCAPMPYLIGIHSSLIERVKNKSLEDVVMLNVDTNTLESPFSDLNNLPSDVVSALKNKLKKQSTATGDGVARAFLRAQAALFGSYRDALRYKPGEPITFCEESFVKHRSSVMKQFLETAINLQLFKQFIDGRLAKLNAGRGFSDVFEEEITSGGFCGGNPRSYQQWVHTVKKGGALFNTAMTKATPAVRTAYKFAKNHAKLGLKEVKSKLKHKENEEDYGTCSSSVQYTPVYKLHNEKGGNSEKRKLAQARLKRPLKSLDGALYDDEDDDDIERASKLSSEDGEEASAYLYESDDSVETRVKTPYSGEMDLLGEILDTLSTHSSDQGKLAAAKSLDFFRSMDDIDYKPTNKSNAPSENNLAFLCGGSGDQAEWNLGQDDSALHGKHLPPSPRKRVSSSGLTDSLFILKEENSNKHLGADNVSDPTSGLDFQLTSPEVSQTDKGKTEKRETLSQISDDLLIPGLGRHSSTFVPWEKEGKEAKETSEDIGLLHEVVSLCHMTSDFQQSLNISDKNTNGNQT
UniProt Q9P003, sequence (Q9P003 whole entry, looked up): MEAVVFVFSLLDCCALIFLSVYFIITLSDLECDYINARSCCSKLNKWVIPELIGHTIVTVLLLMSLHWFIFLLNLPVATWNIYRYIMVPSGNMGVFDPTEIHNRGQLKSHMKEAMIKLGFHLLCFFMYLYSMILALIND

| Target | log2 fold change |
| --- | --- |
| DIAPH1 (UniProt O60610) | -0.002 (inactive) |
| COQ9 (UniProt O75208) | -0.012 (inactive) |
| DPY19L3 (UniProt Q6ZPD9) | -0.007 (inactive) |
| CSNK1D (UniProt P48730) | -0.191 (inactive) |
| DENND1B (UniProt Q6P3S1) | -0.05 (inactive) |
| DOCK10 (UniProt Q96BY6) | 0.027 (inactive) |
| DEF6 (UniProt Q9H4E7) | -0.05 (inactive) |
| CNIH4 (UniProt Q9P003) | -0.077 (inactive) |
| CLCN3 (UniProt P51790) | -0.025 (inactive) |
| DIAPH1 (UniProt H9KV28) | -0.046 (inactive) |
| CUEDC2 (UniProt Q9H467) | 0.027 (inactive) |
| DNAH5 (UniProt Q8TE73) | 0.02 (inactive) |
| CLASP2 (UniProt O75122) | -0.052 (inactive) |

compound: CCn1c(C(=O)N(C2CC2)C2CC2)cc2c3c(ncn3C)c(Nc3cc(C)n(C)n3)nc21; assay: as above
Procedure, shortened: as §1

| Target | log2 fold change |
| --- | --- |
| DHFR (UniProt P00374) | 0.046 (inactive) |
| COG4 (UniProt Q9H9E3) | 0.024 (inactive) |
| COASY isoform 2 (UniProt Q13057) | 0.034 (inactive) |
| DDX4 (UniProt Q9NQI0) | 0.015 (inactive) |
| COG5 isoform 2 (UniProt Q9UP83) | -0.007 (inactive) |
| COX7B (UniProt P24311) | -0.051 (inactive) |
| CSNK1A1 (UniProt P48729) | 0.097 (inactive) |
| DLG3 isoform 2 (UniProt Q92796) | -0.057 (inactive) |
| CUX1 isoform 2 (UniProt Q13948) | 0.019 (inactive) |
| DCTN1 isoform 4 (UniProt Q14203) | -0.28 (inactive) |
| DDAH1 (UniProt O94760) | 0.061 (inactive) |
| CSNK1G3 (UniProt Q9Y6M4) | 0.039 (inactive) |
| CUX1 isoform 3 (UniProt P39880) | -0.006 (inactive) |
| CINP isoform 3 (UniProt Q9BW66) | -0.033 (inactive) |
| CNNM2 (UniProt Q9H8M5) | -0.091 (inactive) |
| CNTN4 (UniProt Q8IWV2) | -0.326 (inactive) |
| DNAJC24 (UniProt Q6P3W2) | 0.002 (inactive) |

| Target | log2 fold change |
| --- | --- |
| DNAH10 (UniProt Q8IVF4) | -0.05 (inactive) |
| COQ8A (UniProt Q8NI60) | -0.029 (inactive) |
| CNOT4 isoform 9 (UniProt O95628) | 0.015 (inactive) |
| CKS1B (UniProt P61024) | -0.017 (inactive) |
| DDB2 (UniProt Q92466) | 0 (inactive) |
| DIAPH1 (UniProt O60610) | 0.009 (inactive) |
| COQ9 (UniProt O75208) | 0.002 (inactive) |
| CSNK1D (UniProt P48730) | 0.025 (inactive) |
| DENND1B (UniProt Q6P3S1) | -0.134 (inactive) |
| DOCK10 (UniProt Q96BY6) | 0.043 (inactive) |
| DEF6 (UniProt Q9H4E7) | -0.033 (inactive) |
| CNIH4 (UniProt Q9P003) | -0.19 (inactive) |
| CLCN3 (UniProt P51790) | 0.034 (inactive) |
| DIAPH1 (UniProt H9KV28) | -0.046 (inactive) |
| CUEDC2 (UniProt Q9H467) | -0.084 (inactive) |
| DNAH5 (UniProt Q8TE73) | -0.035 (inactive) |
| CLASP2 (UniProt O75122) | -0.098 (inactive) |
